Exocytosis inh – blocks lytic granule exocytosis; TALL-104 LAMP-1 surface exposure, flow cytometry; cells stimulated with thapsigargin and PMA; inhibition, % at 10 µM; 360,000 compounds, 0.66% hits; AID 651702;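 active = inhibition above about 55%, limit read from the data; inconclusive = no clear call, values can overlap the other calls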
Myeloid diff MLP – promotes myeloid progenitor differentiation. calls only at 10 µM. ER-HoxA9 myeloid progenitors, lysozyme-GFP differentiation, flow cytometry. AID 624256. 360,000 compounds, 1% hits;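 active = normalized GFP-positive differentiation at or above the plate's own cutoff, the solvent-only control mean plus 3 SD; inconclusive = no clear call, values can overlap the other calls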;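 note: cells exposed to compound for four days before flow analysis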
ABCB6 inh 2 – blocks the human ABCB6 transporter | AID 602162 | K562-ABCB6 porphyrin accumulation, flow cytometry, 1 h; active compounds read low | fluorescence ratio to DMSO, % at 10 µM | Q9NP58 | 360,000 compounds, 0.19% hits;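 active = fluorescence ratio to DMSO below 75%, the collection mean minus 3 SD; inconclusive = too few cells collected in the well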;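 note: signal is porphyrin accumulated inside mitochondria; lower ratio means ABCB6 inhibition with less porphyrin fluorescence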
Target sequence (Q9NP58 whole entry, looked up): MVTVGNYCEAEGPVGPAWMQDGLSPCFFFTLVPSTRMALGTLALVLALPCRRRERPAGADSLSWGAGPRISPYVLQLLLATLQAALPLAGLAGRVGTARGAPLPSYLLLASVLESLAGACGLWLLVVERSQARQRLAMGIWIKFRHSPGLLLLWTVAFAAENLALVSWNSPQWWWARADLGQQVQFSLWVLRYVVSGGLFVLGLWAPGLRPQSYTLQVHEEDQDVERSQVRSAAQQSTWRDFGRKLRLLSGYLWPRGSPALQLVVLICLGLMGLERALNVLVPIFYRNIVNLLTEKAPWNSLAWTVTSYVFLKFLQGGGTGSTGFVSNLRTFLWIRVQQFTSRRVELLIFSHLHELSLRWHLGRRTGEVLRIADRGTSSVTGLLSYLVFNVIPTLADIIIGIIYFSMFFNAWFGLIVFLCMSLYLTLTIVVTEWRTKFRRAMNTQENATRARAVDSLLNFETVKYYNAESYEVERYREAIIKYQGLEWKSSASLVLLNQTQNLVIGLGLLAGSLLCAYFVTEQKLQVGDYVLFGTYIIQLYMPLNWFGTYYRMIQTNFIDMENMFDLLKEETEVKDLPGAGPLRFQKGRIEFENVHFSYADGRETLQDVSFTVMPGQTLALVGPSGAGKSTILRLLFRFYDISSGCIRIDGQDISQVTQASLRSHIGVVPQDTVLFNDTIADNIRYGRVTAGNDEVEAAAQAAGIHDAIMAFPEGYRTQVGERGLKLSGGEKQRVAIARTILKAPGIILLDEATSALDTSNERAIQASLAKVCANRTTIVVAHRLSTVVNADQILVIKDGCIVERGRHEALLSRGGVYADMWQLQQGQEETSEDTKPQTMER
Granule exo CP1 – lytic granule exocytosis inhibition; TALL-104 cells, LAMP-1 externalization, flow cytometry; stimulated with PMA plus thapsigargin; inhibition, % at 10 µM; shares compounds with Exocytosis inh; 1,500 compounds, 11% hits; in the data active = inhibition above about 60%
Of the large screens only hits and unclear results are named; the others gave an inactive call (follow-up assays come after a bar, where shown); ! = not confirmed by another sample. The list is not random: actives were taken first. Their share in the collection is about 1.8%.

Cc1cc(C)c(OCC(=O)N2CC=C(c3ccccc3)CC2)c(C)c1	Myeloid diff MLP inconclusive
O=C(CN(Cc1ccccc1Cl)C(=O)c1csnn1)NCc1ccc2c(c1)OCO2	none
COc1cc2c(cc1OC)CN(CC(=O)Nc1ccccc1C(=O)NCc1ccccc1)CC2	none (no result: Myeloid diff MLP)
Cc1c(NC(=O)NCc2ccccc2)c(=O)n(-c2ccccc2)n1C	none
COc1ccc2c(c1)C(C)=CC(C)(C)N2S(=O)(=O)c1ccc(NC(C)=O)cc1	none (no result: Myeloid diff MLP)
C=CCNc1nc(NCc2ccc(N(C)C)cc2)c2sc(-c3ccccc3)cc2n1	Exocytosis inh 75, Myeloid diff MLP active | Granule exo CP1 93
Cc1ccc(NC(=O)CSc2nnc(-c3ccoc3C)n2CCCN(C)C)cc1Cl	Exocytosis inh 63 | Granule exo CP1 inactive
Cc1ccccc1NC(=O)Nc1nnc(Cc2ccc([N+](=O)[O-])cc2)s1	none
O=C(CSc1ccc2nnc(CCNC(=O)c3ccccc3)n2n1)NC1CCCC1	none
CCN(CC)CCn1c(=N)n(CC(=O)c2ccc(C)cc2)c2ccccc21	Exocytosis inh 56 | Granule exo CP1 inactive
COc1cccc(-c2cnc(C(O)c3cc(C)ccc3C)[nH]2)c1 (stereo unspecified)	none
CCN(C(=O)CSc1nnc(SC(C)C)s1)C1CCS(=O)(=O)C1 (stereo unspecified)	none
COc1ccc(NC(=O)CSC(C)c2nc3ccccc3c(=O)[nH]2)cc1 (stereo unspecified)	none
O=C(Nc1cccc(C(F)(F)F)c1)c1cncs1	none
OC(CNCC(c1ccc(Cl)cc1Cl)c1c[nH]c2ccccc12)c1ccccc1 (stereo unspecified)	Exocytosis inh 100, Myeloid diff MLP inconclusive | Granule exo CP1 88
Cc1ccccc1CNC(=O)C(C)Sc1ccccc1 (stereo unspecified)	none
Cc1ccc(C)c(NC(=O)C2=CCN(S(=O)(=O)c3ccc(F)cc3)CC2)c1	none
CC(=O)N1CC[n+]2c(-c3ccc(Cl)cc3Cl)csc21	none
O=C1COc2ccc(C(=O)NCc3ccc4c(c3)OCO4)cc2N1	none
CCOc1ccc(NC(=O)c2cc3ccccc3cc2OC)cc1	none
COc1ccccc1N(CC(=O)NCc1ccccc1C)S(=O)(=O)c1ccc(C)cc1	Exocytosis inh 62.6 | Granule exo CP1 inactive
CN(C(=O)CSc1nnc(-c2ccco2)n1C)C1CCCCC1	none
O=C(NCC(c1cccs1)N1CCOCC1)c1cc2ccccc2oc1=O (stereo unspecified)	none
CCCCCCCCN1C(=O)[C@H](CC(=O)NCCCOCCCC)C[C@@]2(C(=O)OCC)CCCC=C12	Exocytosis inh 76 | Granule exo CP1 inactive
CC(=O)c1c(C)[nH]c(C(=O)/C(C#N)=C/c2cccc(C)c2)c1C	none
CCN1CCN(Cc2ccc(NC(=O)c3cc(NC(=O)C(=O)c4c[nH]c5ccccc45)cc(OC)c3)cc2C(F)(F)F)CC1	Exocytosis inh 56!, Myeloid diff MLP inconclusive | Granule exo CP1 86
COc1ccc(CCNCc2cc(C)n(-c3ccc(OC)cc3)c2C)cc1	Exocytosis inh 61.1 | Granule exo CP1 inactive
CC(=O)N[C@@H](Cc1c[nH]c2ccccc12)C(=O)OCC(=O)Nc1ccc2c(c1)OCO2	none
CCN(CC(=O)NCc1cccs1)C(=O)c1cccc(S(=O)(=O)N2CCc3ccccc32)c1	Exocytosis inh 65 | Granule exo CP1 inactive
CCc1cc2cc(OC)ccc2nc1SCC(=O)NNC(=O)c1ccco1	none
N=C1SCC(=O)N1c1ccc(Cl)cc1	none
COc1ccc(-c2c(C(=O)c3ccccc3)[nH]c(N)c2C(N)=O)cc1OC	none
Cc1ccc(NC(=O)CCN2C(=O)OC(C)(C)C2(C)O)cc1 (stereo unspecified)	none
Cn1c(SCC(=O)c2ccccc2)nc2cccnc21	none
Cc1ccc(-c2cc(C(=O)N/N=C/c3ccc([N+](=O)[O-])o3)c3ccccc3n2)o1	Myeloid diff MLP inconclusive
N#Cc1c(Nc2ccccc2)[n+]([O-])c2ccc(Cl)cc2[n+]1[O-]	Myeloid diff MLP inconclusive
O=C1C=CC(=O)N1N(c1ccccc1)c1ccccc1	Exocytosis inh 78.1 | Granule exo CP1 104.3
Cc1ccc([C@@H]2C[C@H]3[C@@H](CN2S(=O)(=O)c2ccc(C)cc2)C(=O)C[C@@H](c2ccccc2)N3S(=O)(=O)c2ccc(C)cc2)cc1	none
O=C(Nc1ccc(S(=O)(=O)N2CCCC2)cc1)c1ccc(Br)o1	Exocytosis inh 79.6 | Granule exo CP1 inactive
COc1ccc(Nc2nc(N3CCN(S(=O)(=O)N(C)C)CC3)nc3ccccc23)cc1	Exocytosis inh 81 | Granule exo CP1 inactive
COc1ccccc1N(CC(=O)Nc1ccc(Cc2ccncc2)cc1)S(=O)(=O)c1ccccc1	Exocytosis inh 65.7 | Granule exo CP1 inactive
Clc1cccc(CNc2ccn3nc(-c4ccccc4)cc3n2)c1	none
COc1ccc(N(CC(=O)NCc2ccccc2OC)S(=O)(=O)c2ccccc2)cc1	Exocytosis inh 75.1 | Granule exo CP1 inactive

Source: PubChem BioAssay
